Here are results for 96 compounds from PubChem BioAssay AID630 (Emory University Molecular Libraries Screening Center, 2007).

By inhibition is commonly meant the change of the read-out against control, counted positive when it falls.

Each structure is given as a SMILES string. About 260 (0.3%) of roughly 88,000 compounds were called active.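 Rule for the calls: active = compounds that reduce the energy-transfer binding signal between the protein and its labelled peptide by more than half; inactive = the rest.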 Only a selection was taken, and actives are over-represented in it overall.

In the test the target is Mothers against decapentaplegic homolog 3 (Homo sapiens) (UniProt P84022). Kind of test: blockers of Smad3 binding to FoxH1 – biochemical, TR-FRET, primary screen (AID 630).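 Note: 0% = Smad3 plus labelled peptide maximal FRET and 100% = peptide-only background.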 The note with it: TR-FRET Smad3/Dy647-FoxH1 peptide binding, europium anti-His; at 25 µM; stronger effect = higher value. A general note: TR-FRET usually uses a lanthanide donor and a delayed reading to cut background.
Sequence of Mothers against decapentaplegic homolog 3 (Homo sapiens) (P84022 whole entry, looked up): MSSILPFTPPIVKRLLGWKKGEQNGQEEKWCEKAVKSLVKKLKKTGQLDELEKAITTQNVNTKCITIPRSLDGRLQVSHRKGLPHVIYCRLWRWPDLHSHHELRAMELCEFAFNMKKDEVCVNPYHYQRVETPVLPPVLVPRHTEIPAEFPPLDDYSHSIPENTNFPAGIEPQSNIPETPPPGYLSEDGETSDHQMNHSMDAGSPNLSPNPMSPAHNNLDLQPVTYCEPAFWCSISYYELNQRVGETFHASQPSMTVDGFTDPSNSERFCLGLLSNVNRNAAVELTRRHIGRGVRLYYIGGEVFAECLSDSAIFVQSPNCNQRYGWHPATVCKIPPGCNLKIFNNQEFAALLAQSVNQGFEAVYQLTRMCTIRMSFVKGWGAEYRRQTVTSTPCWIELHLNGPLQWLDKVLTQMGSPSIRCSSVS
As to `C=CCN(C(=O)Cn1ncc2c1-c1cc(C)ccc1OC2)c1ccccc1`, the inhibition was -12.8% (inactive).

Take `CC(C)(C)C(=O)c1cnc(Nc2ccccc2)s1`: the inhibition is -2.94% (inactive).

`Cc1cccc(C(=O)O)c1C[C@@H]1NCC[C@@H]2c3ccccc3N[C@@H]12`: the inhibition is 8.15% (inactive).

With `CC(=O)Nc1ccc(OCC(O)CN2CCN(c3ccccc3Cl)CC2)cc1` (stereo unspecified), the inhibition is 4.39% (inactive).

For the compound `Cc1ccc(-c2cc(C(=O)NCC3CCCO3)c3ccccc3n2)o1` (stereo unspecified), the inhibition is 0.54% (inactive).

As to `CCN1CCN(c2ncnc3c2oc2nc(C)c4c(c23)CC(C)(C)OC4)CC1`, the inhibition is -8.93% (inactive).

For the compound `CCOC(=O)c1c(NC(=O)CCl)sc(C(=O)N(CC)CC)c1C`, the inhibition was 14.1% (inactive).

Consider `O=C(OCC#CCSc1nnc(-c2ccncc2)o1)c1sc2ccccc2c1Cl`, for which the inhibition is 8.98% (inactive).

On to `Cc1oc(-c2ccccc2Cl)[n+]([O-])c1C`, for which the inhibition was 2.52% (inactive).

In the case of `CCOc1ccc(S(=O)(=O)NCC2CCCO2)cc1` (stereo unspecified), the inhibition was -12% (inactive).

As for `O=C(Cc1c(O)c2ccccc2[nH]c1=O)NCc1ccccc1`, the inhibition is 7.06% (inactive).

For the compound `c1ccc2c(-c3nn4nnnc4c4ccccc34)cccc2c1`, the inhibition was 1.52% (inactive).

Regarding `OCCNc1nc2ccccc2[nH]1`, the inhibition was 3.77% (inactive).

For `COC(=O)C1=C(C)Nc2ncnn2C1c1cccnc1` (stereo unspecified), the inhibition is -10.7% (inactive).

With `O=C(N/N=C/c1ccc(O)cc1)/C(=C/c1ccc([N+](=O)[O-])cc1)NC(=O)c1ccccc1`, the inhibition was -3.81% (inactive).

Take `CCN1C(=O)C(CC(=O)Nc2cc(C)ccc2C)SC1=Nc1ccc(S(N)(=O)=O)cc1` (stereo unspecified): the inhibition is -12.6% (inactive).

As for `CCOc1ccc(N=C2NC(=O)S/C2=C\c2ccc(O)cc2)cc1`, the inhibition is -8.11% (inactive).

Turning to `O=C(c1cc2sccc2n1Cc1ccc(F)cc1)N1CCc2ccccc21`, the inhibition was 4.44% (inactive).

For `COc1ccc(S(=O)(=O)N2CCOCC2)c(C)c1C`, the inhibition is 15.3% (inactive).

As for `CCC1CCCCN1CCCNC(=O)C1CCC(Cn2c(=O)[nH]c3ccccc3c2=O)CC1` (stereo unspecified), the inhibition was 14.2% (inactive).

`CCOc1ccc(C(O)Cc2nc3ccccc3n2C)cc1` (stereo unspecified): the inhibition is 3.1% (inactive).

Turning to `C=CCC(NCc1ccco1)c1ccc(OC)cc1` (stereo unspecified), the inhibition was 2.67% (inactive).

`Cc1c(CCO)c(=O)n(-c2ccccc2)n1S(=O)(=O)c1ccc(F)cc1`: the inhibition was -23.9% (inactive).

Regarding `CN(C)c1ccc(CNC2C3CC4CC(C3)CC2C4)cc1` (stereo unspecified), the inhibition was 8.16% (inactive).

`Cc1cccn2c(=O)c(/C=C(\C#N)S(=O)(=O)c3ccc(Cl)cc3)c(N3CCC(C(N)=O)CC3)nc12`: the inhibition was 0.22% (inactive).

Consider `CCc1ccccc1NC(=O)CN(C)S(=O)(=O)c1ccc2c(c1)c(=O)n(C)c(=O)n2C`, for which the inhibition is -4.79% (inactive).

With `Cc1oc2nc(SCC(=O)Nc3ccc(S(N)(=O)=O)cc3)nc(NC(=O)c3ccccc3)c2c1C`, the inhibition is -117% (inactive).

For the compound `Cn1ncc2c(Nc3cccc4ccccc34)ncnc21`, the inhibition is 2.63% (inactive).

Take `Cc1cccc(NC(=O)/C(=C\c2ccco2)NC(=O)c2ccccc2)c1`: the inhibition is -5.56% (inactive).

For `OC[C@@H]1O[C@H](n2cnc3c(SCc4ccccc4)ncnc32)[C@H](O)[C@H]1O`, the inhibition is 4.63% (inactive).

In the case of `CC(C)CCNC(=O)Cn1c(=O)oc2cc(S(=O)(=O)N3CC(C)CC(C)C3)ccc21` (stereo unspecified), the inhibition is 7.82% (inactive).

Take `Cc1cc(NC(=O)CS(=O)(=O)c2cn(C)c3ccccc23)no1`: the inhibition is -0.74% (inactive).

Take `C/C(N[O-])=C(\C)[N+]([O-])=[Co].CC(=N\[O-])/C(C)=N/[O-].[CH2-]CCN1CCOCC1.c1ccncc1`: the inhibition is 25% (inactive).

For `COc1ccc(NC(=O)C(CC(C)C)NS(=O)(=O)c2ccc3c(c2)CCN3C(C)=O)cc1OC` (stereo unspecified), the inhibition was 2.09% (inactive).

As to `O=C(O)CCCCc1nc2ccccc2s1`, the inhibition is -2.94% (inactive).

On to `COC(=O)c1ccccc1Sc1c(/C=N/OCc2ccc(Cl)cc2)c(C(F)(F)F)nn1C`, for which the inhibition is 1.08% (inactive).

Take `CC(=O)c1ccc(-n2nnnc2SCC(=O)N2CCN(C(=O)c3ccco3)CC2)cc1`: the inhibition is 6.3% (inactive).

For `Cc1cc(C)n(-c2cc(Oc3ccccc3)ncn2)n1`, the inhibition was 3.36% (inactive).

`CC1(C)CC(=O)C=C(N2CCCC2)C1`: the inhibition is -13.5% (inactive).

As for `O=S(=O)(O)c1ccc(O)c2ncccc12.O=S(=O)(O)c1ccc(O)c2ncccc12.[Zn]`, the inhibition is 63.9% (active).

As for `CCC(CC)C(=O)N1CC(=O)Nc2ccc(Br)cc2C1c1ccccc1` (stereo unspecified), the inhibition is 1.61% (inactive).

Turning to `COc1ccc(NC(=S)N2N=CCC2c2ccccc2)cc1` (stereo unspecified), the inhibition was -1.54% (inactive).

In the case of `COc1ccc(S(=O)(=O)Nc2ccc(F)cc2)c(C)c1C`, the inhibition is -18.5% (inactive).

With `O=C(NCC(=O)N(Cc1cccs1)C(C(=O)NC1CCCCC1)c1ccco1)c1cccs1` (stereo unspecified), the inhibition was 0.62% (inactive).

Turning to `COC(=O)c1ccc(NC(=O)c2ccco2)cc1`, the inhibition was 66.7% [fluorescence artefact?] (active).

Turning to `Cc1cc(N/C=C\C(=O)c2ccc(Cl)c(Cl)c2)no1`, the inhibition was -20.1% (inactive).

For the compound `CCCNC(=O)N1CCN(C(=O)NCCC)CC1`, the inhibition was 0.05% (inactive).

`Cn1c2c(c(=O)n(C)c1=O)C(c1cccc([N+](=O)[O-])c1)Nc1ccccc1O2` (stereo unspecified): the inhibition is -10.5% (inactive).

Consider `CC(=O)C1=C(C)NC(C)=C(C(C)=O)C1c1cn(-c2ccccc2)nc1-c1cccs1`, for which the inhibition was -6.06% (inactive).

`Cn1nc(-c2ccccc2)c(-c2nc(-c3ccc(Cl)cc3)no2)c1Cl`: the inhibition was 2.93% (inactive).

Regarding `O=C(O)c1c(Br)c(Br)c(Br)c(Br)c1C1c2ccc(O)cc2Oc2cc(O)ccc21`, the inhibition is 93.1% (active).

On to `COc1ccc(C(C#N)Nc2ccccc2C)cc1` (stereo unspecified), for which the inhibition is -2.51% (inactive).

As to `O=C(Cc1c[nH]c2ccccc12)OCCOC(=O)Cc1c[nH]c2ccccc12`, the inhibition was 0.81% (inactive).

On to `O=C(O)/C=C/C(=O)Nc1ccc2c(c1)-c1ccccc1C2`, for which the inhibition was 0.91% (inactive).

For the compound `O=C(O)c1ccc(C(=O)c2ccccc2C(=O)O)cc1C(=O)O`, the inhibition was 63.5% (active).

For the compound `COC(=O)c1nc(NC(=O)c2ccccc2)n[nH]1`, the inhibition was 1.94% (inactive).

For `CCOCCCNC(=O)C(NC(=O)c1ccc(=O)[nH]c1)c1ccc(C)cc1` (stereo unspecified), the inhibition was -19.1% (inactive).

In the case of `FC(F)(F)c1cnc(Oc2ccccc2-c2nnc(-c3ccc(Cl)cc3)o2)c(Cl)c1`, the inhibition is 6.7% (inactive).

`N#CC1=C(N)N(c2ccccc2)C2=C(C(=O)CCC2)C1c1ccccc1` (stereo unspecified): the inhibition was -6.32% (inactive).

As for `COC(=O)c1ccc(CSc2nc3cc(Cl)ccc3o2)cc1`, the inhibition was 8.67% (inactive).

Regarding `Cc1cc2cc(CNC(=O)c3cccs3)ccc2[nH]1`, the inhibition is 4.85% (inactive).

On to `COc1ccc(N/N=C2/CCCCC2=O)cc1`, for which the inhibition was -1.11% (inactive).

With `CCN(CC)Cc1cc(C(C)=O)ccc1O`, the inhibition was -9.81% (inactive).

As to `CCOc1cc2[nH]c(=S)n(Cc3ccc(C(=O)NCCOC)cc3)c(=O)c2cc1OCC`, the inhibition is -0.98% (inactive).

On to `Cc1ccccc1CSCCNC(=O)c1ccc(Cl)c(S(=O)(=O)N2CCOCC2)c1`, for which the inhibition was 4.77% (inactive).

With `NC1=NC(=O)C2(COC(c3ccccc3Cl)OC2)S1` (stereo unspecified), the inhibition was 8.22% (inactive).

As to `Cc1ccccc1-n1c(C)cc(/C=C2\NC(=O)NC2=O)c1C`, the inhibition was 10.8% (inactive).

Regarding `CC(=O)C1=C(C)NC(=O)NC1c1cc(Br)ccc1OCC#N` (stereo unspecified), the inhibition was 5.31% (inactive).

Consider `COC(=O)c1ccc(Cc2ccccc2)o1`, for which the inhibition was 6.44% (inactive).

As for `CC(C)C(c1nnnn1CCc1ccccc1)N1CCN(C(=O)c2ccco2)CC1` (stereo unspecified), the inhibition was -1.2% (inactive).

For `O=C(O)[C@@H]1CS[C@]2(CCCN(Cc3ccccc3)C2)N1`, the inhibition was 7.7% (inactive).

In the case of `O=C(O)[C@@H]1CCc2ccc3ccccc3c2[C@H]1c1cccc2ccccc12`, the inhibition was -9.06% (inactive).

For the compound `Nn1c(Cc2cccc3ccccc23)nnc1SCC(=O)N1CC(=O)Nc2ccccc21`, the inhibition was -9.99% (inactive).

Turning to `COc1ccc(C2(CNC(=O)C(c3ccccc3)c3ccccc3)CCOCC2)cc1OC`, the inhibition was 3.2% (inactive).

Consider `Cc1cccc(C(=O)Nc2ccccc2N2CCN(c3ccc(F)cc3)CC2)c1`, for which the inhibition was 3.31% (inactive).

In the case of `O=C(Nc1ccc(Oc2ccccc2)cc1)c1ccco1`, the inhibition was -3.88% (inactive).

For `O=C(NC1CCC(O)CC1)c1ccc(S(=O)(=O)NCc2ccco2)cc1` (stereo unspecified), the inhibition was 1.61% (inactive).

For `Cn1c(Cn2nnc3ccccc32)nnc1SCC(=O)c1ccccc1F`, the inhibition was 16.9% (inactive).

Consider `CCc1cccc(C)c1N(C(=O)Cn1c(CO)nc2ccccc21)C(C)COC` (stereo unspecified), for which the inhibition is -3.83% (inactive).

Take `CC(=O)N1CCCc2cc(S(=O)(=O)CCC(=O)N3CCN(c4ccccc4)CC3)ccc21`: the inhibition was 3.39% (inactive).

For `CC(C)(C)NC(=O)CN(Cc1cccs1)C(=O)CNS(=O)(=O)c1ccccc1`, the inhibition was -8.34% (inactive).

As for `CCOC(=O)NC(C(F)(F)F)(C(F)(F)F)P(=O)(c1ccccc1)c1ccccc1`, the inhibition was 6.78% (inactive).

Consider `Cc1ccc(-c2noc(CSc3nnc(-c4cccs4)n3C)n2)cc1`, for which the inhibition is -3.4% (inactive).

Take `CC1=NN(c2ccccc2)C(=O)[C@H]1N=Nc1ccc(S(N)(=O)=O)cc1`: the inhibition was -0.1% (inactive).

On to `Cc1cc(C)cc(N(CC(=O)N2CC=C(c3ccccc3)CC2)S(=O)(=O)c2c(C)noc2C)c1`, for which the inhibition is -9.86% (inactive).

With `Cc1ccc(-n2ccc(=O)c(C(=O)O)n2)cc1`, the inhibition was 0.02% (inactive).

Consider `Cc1ccc(C)c(N2C(=O)CS/C2=N\NC(=O)c2ccccc2Cl)c1`, for which the inhibition is 3.21% (inactive).

For the compound `CC(C)CNC(=S)NNC(=O)c1nn(C)cc1Cl`, the inhibition is 3.44% (inactive).

As to `O=C(Nc1ccc2c(c1)OCCO2)C(c1ccc(F)cc1)N1CCCCC1` (stereo unspecified), the inhibition is -0.28% (inactive).

On to `C[C@@]12CC[C@H]3c4ccc(O)cc4CC[C@@H]3[C@H]1CC[C@H]2OC(=O)CCC1CCCC1`, for which the inhibition is 39.6% (inactive).

Consider `C=C(C)CNC(=S)/N=c1\scc(C)n1CC`, for which the inhibition was 91.6% (active).

For the compound `Cc1cc2nc(SCCN3CCOCC3)[nH]c2cc1C`, the inhibition is 2.4% (inactive).

As to `Cc1ccnc(NC(=O)c2ccc(NC(=O)c3ccco3)cc2)c1`, the inhibition is 8.59% (inactive).

As for `O=S1(=O)C=C(SCCN2CCCC2)c2ccccc21`, the inhibition is 17.4% (inactive).

On to `CCCCOc1ccc(N(CC(=O)NCC2CCCO2)C(=O)CCC(=O)Nc2cc(C)ccn2)cc1` (stereo unspecified), for which the inhibition was 2.38% (inactive).

With `C[C@H]1O[C@@H](CC(=O)O)Cc2c1c(O)c1c(O)cc(-c3cc(=O)c4c(=O)c5c(c(=O)c=4c3=O)C[C@H](CC(=O)O)O[C@@H]5C)c(O)c1c2O`, the inhibition was 95.5% (active).
